Measurements published in PubChem BioAssay (NCI).
The panel holds about 79,000 compounds, 15% with a hit somewhere; the sample as a whole holds those more often. No stated cut-off is given here; in the data, active means growth inhibition above about 70%; inactive means the rest.

Key:
[1] = NCI Yeast Anticancer Drug Screen. Data for the rad50 strain (AID 155);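 further: 0% = growth of vehicle-only cultures of the same strain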; details: S. cerevisiae rad50 strain growth inhibition; at 50.0 µM; stronger effect = higher value
Method in brief: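 Vehicle-treated cultures provide the reference for the growth inhibition reported for compound-exposed, repair-deficient yeast.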

[2] = NCI Yeast Anticancer Drug Screen. Data for the mec2-1 strain (AID 157); details: S. cerevisiae mec2-1 strain, at 50.0 µM, stronger effect = higher value
Method in brief: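 Cells of the genetically defined mec2-1 yeast strain are incubated with test compound. Inhibition of growth is calculated against vehicle-treated controls.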

[3] = NCI Yeast Anticancer Drug Screen. Data for the sgs1 mgt1 strain (AID 161);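 further: 0% = growth of cultures given vehicle only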; details: S. cerevisiae sgs1 mgt1 strain, at 50.0 µM, stronger effect = higher value
Method in brief: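 Mutant yeast exposed to compound; growth scored against vehicle-only wells.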

[4] = NCI Yeast Anticancer Drug Screen. Data for the cln2 rad14 strain (AID 165);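 further: 0% = growth equal to vehicle treated cultures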; details: S. cerevisiae cln2 rad14 strain, at 50.0 µM, stronger effect = higher value
Method in brief: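 The screen exposed genetically defined yeast (cln2 rad14) to test compounds and scored growth inhibition relative to vehicle-treated controls.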

[5] = NCI Yeast Anticancer Drug Screen. Data for the bub3 strain (AID 167); details: S. cerevisiae bub3 mutant strain, at 50.0 µM, stronger effect = higher value
Method in brief: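 Mutant yeast screening strain plus compound; vehicle-treated cultures serve as the 0% inhibition reference.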

[6] = NCI Yeast Anticancer Drug Screen. Data for the mlh1 rad18 strain (AID 175); details: S. cerevisiae mlh1 rad18 strain growth inhibition; at 50.0 µM; stronger effect = higher value
Method in brief: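 Compound-treated yeast growth, normalised to vehicle controls. Strain bears defined DNA repair mutations.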

Measured: growth inhibition

O=C1NC(=O)C(Cc2cccc(OCc3ccccc3)c2)C(=O)N1
inactive: [1] 20.1% | [2] 2.2% | [3] -1.65% | [4] 5.1% | [5] 0.1% | [6] -52%

O=P(O)(O)SP(=O)(O)O.[Mn]
inactive: [1] -14.7% | [2] -14.2% | [3] -1.9% | [4] -30.2% | [5] -11.7% | [6] -16.1%

CCOC(=O)C(O)(c1ccccc1)c1ccccc1
inactive: [1] 2.05% | [2] -5.95% | [3] 6.85% | [4] 16.8% | [5] -3.35% | [6] 31%

COc1ccc2c(c1)[C@@]13CCCC[C@H]1[C@@H](C2)N(C)CC3=O
inactive: [1] 41.5% | [2] 26.9% | [3] -14.3% | [4] 9.65% | [5] 3% | [6] -48%

CC[As](=O)(O)CCCc1ccccc1
inactive: [1] 5.55% | [2] 32.9% | [3] 14.9% | [4] 3.1% | [5] -0.15% | [6] -2.05%

O=[N+]([O-])NC1=NCCN1CCCl
inactive: [1] -17.2% | [2] -13.6% | [3] -4.6% | [4] -25.1% | [5] -12.6% | [6] 9.15%

N#CCCSCCC#N
inactive: [1] 25.4% | [2] 6.55% | [3] 14.1% | [4] 3.7% | [5] 6.8% | [6] 4.6%

Cc1ccc(N)cc1
inactive: [1] 2.1% | [2] -2.55% | [3] -7.2% | [4] -1.1% | [5] 9.4% | [6] 1.3%

CCC(=O)OC1(c2ccccc2)CCN(CCC(=O)c2ccccc2)CC1C (stereo not given)
inactive: [1] 48.6% | [2] 36.6% | [3] 47.8% | [4] 38.6% | [5] 27.1% | [6] 37.3%

CNP(=S)(Oc1cc(Cl)c(Cl)cc1Cl)N1CCN(c2ccc(Cl)cc2)CC1 (stereo not given)
inactive: [1] -0.5% | [2] 2% | [3] 4.35% | [4] -0.9% | [5] -2.9% | [6] 16.4%

CS(=O)(=O)c1ccc([As](=O)(O)O)cc1
inactive: [1] 5.7% | [2] 0.1% | [3] 20.6% | [4] -34.1% | [5] 5.2% | [6] -11.8%

CCN1C(=O)NC(=O)C(C)(N2CCCCC2)C1=O (stereo not given)
inactive: [1] 13.4% | [2] 5.3% | [3] 25.9% | [4] 15.2% | [5] 10.7% | [6] 28.7%

O=C1NC(=O)C(=Cc2ccccn2)C(=O)N1
inactive: [1] -0.95% | [2] -25% | [3] -0.45% | [4] 18.6% | [5] -6.4% | [6] 2.3%

CNC(=O)Oc1ccc(Br)cc1Br
inactive: [1] 29.4% | [2] -0.95% | [3] -2.6% | [4] -3.55% | [5] 10.9% | [6] 2.35%

C[C@@H]1C[C@@H]2c3cccc4c3c(cn4CO)C[C@H]2N(C)C1
inactive: [1] 8.55% | [2] -24.6% | [3] 28.6% | [4] 3.4% | [5] 0.55% | [6] 8.15%

CCC1C(=O)NC(=O)N(c2ccccc2)C1=O (stereo not given)
inactive: [1] 13.7% | [2] -8.3% | [3] -3.25% | [4] -39.4% | [5] 3.1% | [6] -6%

CC(C)(C)Nc1ccccc1.[C-]#[O+].[C-]#[O+].[C-]#[O+].[Cr]
inactive: [1] -7.75% | [2] -2.3% | [3] -0.55% | [4] 10.3% | [5] 28.4% | [6] 6.3%

CCCCOP(=O)(CSCC)OCCCC
inactive: [1] -6.2% | [2] 0.1% | [3] -16.6% | [4] 16.2% | [5] 14.9% | [6] -1.4%

CC1(C(=N)N)CCOC1=O (stereo not given)
inactive: [1] 4.4% | [2] 18.5% | [3] -10.8% | [4] 4.5% | [5] -1% | [6] 7.55%

Cc1ccc(N2C(=O)C3C(C2=O)C2(Cl)C(Cl)=C(Cl)C3(Cl)C2(Cl)Cl)cc1Cl (stereo not given)
inactive: [1] -1.25% | [2] 3.25% | [3] -1.1% | [4] -36.1% | [5] 2.65% | [6] 9.5%
